The results in this text go back to PubChem BioAssay (NCI).

The panel holds about 83,000 compounds, 20% with a hit somewhere; the sample as a whole holds those more often.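 Values shown are percent growth following 48 h exposure of cells in 96-well plates to a single concentration of compound; below 10 was considered active.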 Activity calls are given as the source filed them.

In the assay the test system is HCT-15 colon. Put plainly: NCI-60 one-dose screen, 48 h (100 = growth as untreated, 0 = no growth, -100 = all killed). The conditions noted are these: 10 µM unless noted.
As to `CCN(CC)CC#CCOC(=O)[C@]1(C)CCC[C@]2(C)[C@H]3C[C@H]4C(C(C)C)=C[C@]3(CC[C@H]21)[C@@H]1C(=O)CCC(=O)[C@@H]14`, the growth is 42.7% (inactive).
As to `CN1CCN(CC#CCOC(=O)CNC(=O)[C@]23CCC(C)(C)C[C@H]2C2=CC[C@@H]4[C@@]5(C)CC[C@H](O)C(C)(C)[C@@H]5CC[C@@]4(C)[C@]2(C)CC3)CC1`, the growth is 77% (inactive).
For the compound `Nc1cc(N)c(S(=O)(=O)O)cc1N=Nc1cc([N+](=O)[O-])ccc1O`, the growth is 104% (inactive).
The same measure for `COc1ccc2c(c1)Oc1nc(N)c(C#N)c(N)c1C2Sc1ccc(SC)cc1` (stereo not drawn): -10.9% (active); for `CO[C@@]12C=C[C@@]34CCC(=O)N3c3ccccc3[C@@H](O1)C4C2`: 104% (inactive); for `COc1cc(NC(=O)Nc2cnc(Nc3ccc(N4CCOCC4)cc3)nc2Oc2ccc(F)cc2)cc(OC)c1`: 104% (inactive).
To `C/C(=N/Nc1nc2ccccc2n1C)c1ccccn1` belongs 25.3% (inactive); to `Cc1cccc(C)c1NC(=O)CN(CC(C)C)CC(O)COc1ccccc1` (stereo not drawn), 90.7% (inactive); to `COC(=O)c1ccc2c(c1)NC(=O)[C@@H]1CCCN21`, 96.6% (inactive).
The same measure for `O=C1c2ccccc2C(=O)c2c1oc1c2c(=O)[nH]c2ccc(Cl)cc21`: -31.1% (active); for `COc1cc(NC(=O)Nc2cnc(Nc3ccc(N4CCOCC4)cc3)nc2Oc2ccc(C(F)(F)F)cc2)cc(OC)c1`: 103% (inactive).
In the case of `COc1ccc(C(=O)c2cc(F)c(F)c(OC)c2F)cc1OC(=O)CCl`, the growth was 26.4% (inactive).
For `Nc1c(C(=O)Nc2cccc3ccccc23)sc2nc3c(cc12)CCCCC3`, the growth was 28.6% (inactive).
